The target in assay [1] is Lysosomal acid glucosylceramidase (Homo sapiens) (UniProt P04062). Briefly: Glucocerebrosidase-p2 (AID 348; in the data active means potency below about 10 µM; further: potency means the concentration at half of the fitted maximal effect). Conditions: purified GBA, blue fluorogenic substrate, 40 min. In outline:
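Compounds titrated from 0.6 nM upwards against 0.2 nM enzyme in pH 5.9 citric acid/KH2PO4, taurocholate, tween-20; blue fluorogenic substrate 80 uM, 40 min room temperature, stopped and read Ex 365/Em 440 for AC50.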

A short description of assay [2]: AP1 Signaling Pathway (AID 357; active means well fitted curve in either direction with a large enough effect, not every such curve was filed as active;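 further: ME-180 reporter cells stimulated with EGF at its EC50 level; on the % scale 0 is the no-effect control and ±100 the full control effect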). Conditions: ME-180 AP-1-bla reporter, EGF-induced, beta-lactamase ratio, 5 h; at 7.69 µM (top of the series) unless noted. In outline:
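Titration-series screen for positive or negative modulators of EC50 EGF-induced signaling in ME-180 cells carrying an AP-1-driven beta-lactamase reporter. After 5 hours at 37 degrees Celsius, CCF4 460nm/530nm emission ratio gave %Activity; AC50 values derived.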

A short description of assay [3]: Stat Signaling Pathway (AID 446; active means well fitted curve in either direction with a large enough effect, not every such curve was filed as active;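 further: ME-180 cervical cancer cells given 40 pM IL-6 alongside compound; SIE-controlled beta-lactamase reporter measured as 460/530 nm FRET emission ratio; on the % scale 0 is the no-effect control and ±100 the full control effect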). Conditions: ME-180 SIE beta-lactamase reporter, IL-6 stimulated, 5 h; at 7.69 µM (top of the series) unless noted. In outline: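 ME-180 SIE-bla cells; overnight plating; cpd + IL-6 40 pM, 5 h, 37 C; LiveBLAzer 2.5 h RT; 460/530 nm emission ratio. Normalized to 300 pM IL-6 and 125 nM JAK inhibitor controls.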
The target in assay [4] is Glucocorticoid receptor (Homo sapiens) (UniProt P04150). Briefly: GR-EFC Redistribution (AID 451; calls by dose curve; further: potency means the concentration at half of the fitted maximal effect). Conditions: CHO-K1 GR-EFC translocation, beta-gal luminescence, 2 h. The method in brief:
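Translocation of GR-ED fusion to nuclear EA restores b-gal, read by luminescence after 1 h room-temperature detection. Engineered CHO-K1 biosensor cells, 1,000/well, exposed 2 h at 37 C to titrations up to 46 uM final.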

The target of assay [5] is 3',5'-cyclic-AMP phosphodiesterase 4B (Homo sapiens) (UniProt Q07343). Kind of assay: qHTS Assay for Inhibitors of PDE-IV (AID 607; active means well fitted activation curve with a large enough effect in the main read-out, with a control signal flat, not every such curve was filed as active; further: % of control where 0% means no effect). The conditions noted are these: HEK293 ACTOne CNG channel cells, membrane potential fluorescence; series mostly up to 22.9 µM. In outline:
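ACTOne HEK293 cells carry a modified cAMP-gated CNG channel and express endogenous PDE4; plated 1000 cells/well, compounds up to 22.9 uM final. Membrane-potential dye fluorescence (ex 535/em 590) was read; parental cells received 10 uM forskolin + 100 uM RO 20-1724.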
For orientation: Quantitative high-throughput screening tests each substance at several concentrations.

A short description of assay [6]: qHTS Assay for Lipid Storage Modulators (AID 1519; calls by dose curve). The conditions noted are these: Drosophila S3 cells, BODIPY lipid droplet/cell ratio, laser cytometry, cells loaded with oleic acid; for activity change, negative = inhibition: at 57.5 µM (top of the series). In outline:
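Cells seeded at 5,000 per well were treated with compounds over a concentration series and loaded with oleic acid (400 uM, as added). Lipid droplet fluorescence (488 nm excitation, 500-530 nm channel) was read by laser-scanning cytometry and normalized to 20 uM Triacsin C.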

Assay [7] in a line: Primary qHTS for small molecule stabilizers of the endoplasmic reticulum resident proteome: Secreted ER Calcium Modulated Protein (SERCaMP) assay (AID 1508630). Further: on the % scale 0 is the no-effect control and ±100 the full control effect. Conditions: SH-SY5Y GLuc-SERCaMP (Gaussia luciferase released on ER calcium loss) secretion, thapsigargin, luminescence; series mostly up to 38.4 µM. The method in brief: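 GLuc-SERCaMP-expressing SH-SY5Y cells, pretreated 16 h with compound, are challenged with thapsigargin to empty ER calcium stores; after 4 h, coelenterazine is added directly to the medium and luminescence is imaged.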

The target in assay [8] is Cytochrome P450 1A2 (Homo sapiens) (UniProt P05177). Briefly: p450-cyp1a2 (AID 410; calls by dose curve; further: potency means the concentration at half of the fitted maximal effect). Conditions: recombinant CYP1A2, luciferin-ME demethylation, luminescence; series mostly up to 57 µM. In outline:
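Inhibition was calculated relative to 57 uM furafylline (full inhibition). The reaction used human CYP1A2 at 20nM with Luciferin-ME at its Km, 100uM, driven by an NADPH-regenerating system for 60 min at room temperature.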

A short description of assay [9]: NFAT Signaling Pathway (AID 444; active means well fitted curve in either direction with a large enough effect, not every such curve was filed as active;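 further: carbachol stimulus at about its EC50 of 1 µM final; on the % scale 0 is the no-effect control and ±100 the full control effect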). The conditions noted are these: Jurkat NFAT-bla M1, carbachol, beta-lactamase ratio, 5 h; at 7.69 µM (top of the series) unless noted. In outline: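 Read-out: CCF4 FRET ratio (460 nm/530 nm) after 1 h RT dye loading, used for %activity and AC50 from titration series. Cells: Jurkat NFAT-β-lactamase/M1 line, treated with compound plus 1 uM carbachol for 5 h, 37 °C.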

The target of assay [10] is Glucocorticoid receptor (Homo sapiens) (UniProt P04150). Kind of assay: GR-GFP Redistribution (AID 450;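 active means compounds whose dose series gives a full or clear partial fitted curve of increased nuclear translocation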; further: potency means the concentration at half of the fitted maximal effect). The conditions noted are these: U2OS GR-GFP nuclear translocation, laser cytometry, 2 h.
Assay [11] has as its target Mitogen-activated protein kinase 10 (Mus musculus) (UniProt Q61831). Kind of assay: JNK3 AlphaScreen Assay (AID 530; active means well fitted curve in either direction with a large enough effect, not every such curve was filed as active). The conditions noted are these: JNK3 lysate, c-Jun phosphorylation; series mostly up to 57.1 µM. In outline:
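Room-temperature AlphaScreen kinase assay; pre-activated HepG2 lysate as JNK3 source, biotin-GST-cJun(1-79) substrate, 10 uM ATP, compound 15 min preincubation.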
On the technique in general: Alpha assays give light when donor and acceptor beads are brought close together.

Assay [12] has as its target Dual specificity protein kinase CLK4 (Homo sapiens) (UniProt Q9HAZ1). Kind of assay: qHTS Assay for Inhibitors of CDC-like Kinase 4 (Kinase-Glo Assay) (AID 1770). Further: on the % scale 0 is the no-effect control and ±100 the full control effect; nearly all actives have a fitted effect of over 65% in size. Conditions: recombinant Clk4, Kinase-Glo ATP depletion luminescence; series mostly up to 66.7 µM. The method in brief: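 25 nM Clk4 with 100 uM RS repeat peptide and 1 uM ATP (final) in Tris pH7.5, 10 mM MgCl2, 4.5 h at room temperature. Remaining ATP measured by Kinase-Glo luciferase luminescence.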

Assay [13] has the same target. Kind of assay: qHTS Assay for Inhibitors of CDC-like Kinase 4 (ADP-Glo Assay) (AID 1771). Further: on the % scale 0 is the no-effect control and ±100 the full control effect; nearly all actives have a fitted effect of over 70% in size. Conditions: recombinant CLK4, ADP-Glo luminescence; series mostly up to 80 µM. In outline: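 Kinase reaction: Clk4 at 25 nM, RS repeat peptide substrate at 100 uM, ATP at 1 uM, 1 hr, room temperature. Product ADP detected as luciferase signal via ADP-Glo.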
The target is the same in assay [14]. Kind of assay: qHTS Assay for Inhibitors of CDC-like Kinase 4 (ADP-FP Assay) (AID 1795). Further: on the % scale 0 is the no-effect control and ±100 the full control effect; nearly all actives have a fitted effect of over 60% in size. Conditions: Transcreener ADP fluorescence polarization; series mostly up to 50 µM. In outline:
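Recombinant Clk4 (6.25 nM) phosphorylated 100 uM RS repeat peptide with 1 uM ATP in 25 mM Tris pH 7.5, 10 mM MgCl2, 0.5 mM EGTA, 2.5 mM DTT, 0.01% Triton X-100 for 1 h. ADP was detected by Transcreener ADP2 competitive fluorescence polarization after 30 min at room temperature.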

For assay [15], the target named is Ubiquitin carboxyl-terminal hydrolase 1 (Homo sapiens) (UniProt O94782). Briefly: Inhibitors of USP1/UAF1: Pilot qHTS (AID 504865).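 Further: rhodamine fluorescence freed from ubiquitin-rhodamine substrate followed over time; top concentration of the series differs between compounds; on the % scale 0 is the no-effect control and ±100 the full control effect; nearly all actives have a fitted effect of over 35% in size.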 Conditions: purified USP1/UAF1, Ub-rhodamine cleavage fluorescence; series mostly up to 54.9 µM. The method in brief:
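USP1/UAF1 complex at 1 nM preincubated 15 min at room temperature with compound, then Ub-Rho substrate added at 150 nM final. Fluorescence (480/540 nm) read kinetically in 50 mM HEPES pH 7.8, 0.5 mM EDTA, 1 mM TCEP, 0.1 mg/ml BSA, 0.01% Tween-20.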

For assay [16], the target named is Cytochrome P450 3A4 (Homo sapiens) (UniProt P08684). Briefly: qHTS Assay for Activators of Cytochrome P450 3A4 (AID 885). Further: nearly all actives have a fitted effect of over 65% in size. Conditions: recombinant CYP3A4, Luciferin-PPXE luminescence, 60 min; series mostly up to 57.1 µM. The method in brief: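 20nM CYP3A4 + 25uM Luciferin-PPXE (=KM), 200mM KPO4; cpd 10 min RT; NADPH regen, 60 min RT; stop w/ detection buffer, 20 min; luminescence. Normalized to 57 uM ketoconazole.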

The nature of assay [17]: qHTS Assay for Identification of Small Molecule Agonists for Hypoxia Response Element Signaling Pathway (AID 914; active means well fitted activation curve with a large enough effect in the signal ratio, with a control signal flat, not every such curve was filed as active; the % refers to the signal ratio; further: % of control where 0% means no effect). The conditions noted are these: ME-180 (cervical carcinoma) HRE-bla reporter, beta-lactamase ratio, CoCl2, 17 h; activation: stronger effect = higher value. The method in brief:
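Compounds in a titration series were added to ME-180 reporter cells alongside an EC50 level of CoCl2. After 17 hours, beta-lactamase activity was read as the 460nm/530nm emission ratio of CCF4, giving AC50 values.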

[18] abbreviates: measured here: cell count channel max response.
Setting [19] is: measured here: lipid channel max response.

Records with an inconclusive call do not appear. Activity calls are given as the source filed them. Unless noted, the call rests on the fitted dose curve; in most records, active means well fitted curve in the direction sought with a large enough effect; inconclusive means small, poorly fitted or top-dose-only effect, or another doubt; inactive means no such curve, though single readings can be large; an effect the other way counts as inactive or inconclusive.

Chain of Ubiquitin carboxyl-terminal hydrolase 1 (Homo sapiens) (O94782 whole entry, looked up): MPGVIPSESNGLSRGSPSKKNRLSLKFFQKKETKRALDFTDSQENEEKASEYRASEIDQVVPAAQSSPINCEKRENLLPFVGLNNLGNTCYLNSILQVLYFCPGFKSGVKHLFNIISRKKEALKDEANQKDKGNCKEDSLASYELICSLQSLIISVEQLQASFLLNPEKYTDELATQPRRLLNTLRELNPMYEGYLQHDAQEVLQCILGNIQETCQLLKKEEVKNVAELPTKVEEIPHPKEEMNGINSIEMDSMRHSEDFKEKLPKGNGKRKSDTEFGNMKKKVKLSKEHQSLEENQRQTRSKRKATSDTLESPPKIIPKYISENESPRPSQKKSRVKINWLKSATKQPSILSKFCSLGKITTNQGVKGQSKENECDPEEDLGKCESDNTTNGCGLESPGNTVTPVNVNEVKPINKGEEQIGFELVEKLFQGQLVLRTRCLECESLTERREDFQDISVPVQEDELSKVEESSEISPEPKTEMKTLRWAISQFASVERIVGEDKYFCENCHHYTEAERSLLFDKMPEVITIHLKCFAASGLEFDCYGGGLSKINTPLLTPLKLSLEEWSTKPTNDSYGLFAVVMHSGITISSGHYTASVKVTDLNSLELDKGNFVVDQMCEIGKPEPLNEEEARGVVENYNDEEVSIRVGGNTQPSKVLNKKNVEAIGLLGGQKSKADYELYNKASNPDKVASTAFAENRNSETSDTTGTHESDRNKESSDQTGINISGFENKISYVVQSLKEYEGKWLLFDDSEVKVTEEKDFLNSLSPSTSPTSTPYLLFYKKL
Chain of Lysosomal acid glucosylceramidase (Homo sapiens) (P04062 whole entry, looked up): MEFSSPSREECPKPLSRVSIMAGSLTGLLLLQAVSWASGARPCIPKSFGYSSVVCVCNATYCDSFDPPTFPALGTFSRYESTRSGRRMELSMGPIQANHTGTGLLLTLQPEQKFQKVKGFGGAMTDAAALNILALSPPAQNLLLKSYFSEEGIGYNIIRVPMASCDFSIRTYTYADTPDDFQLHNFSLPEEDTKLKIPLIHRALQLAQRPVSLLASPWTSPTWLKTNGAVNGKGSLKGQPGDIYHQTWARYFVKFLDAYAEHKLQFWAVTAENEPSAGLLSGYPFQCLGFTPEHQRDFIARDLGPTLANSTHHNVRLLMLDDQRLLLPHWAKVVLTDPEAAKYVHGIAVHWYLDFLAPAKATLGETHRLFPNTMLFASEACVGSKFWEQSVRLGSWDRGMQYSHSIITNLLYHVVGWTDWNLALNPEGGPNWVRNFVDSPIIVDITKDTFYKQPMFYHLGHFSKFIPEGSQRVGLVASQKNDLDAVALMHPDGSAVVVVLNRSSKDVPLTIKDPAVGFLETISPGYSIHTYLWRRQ
Chain of Glucocorticoid receptor (Homo sapiens) (P04150 whole entry, looked up, the tested form may be a part): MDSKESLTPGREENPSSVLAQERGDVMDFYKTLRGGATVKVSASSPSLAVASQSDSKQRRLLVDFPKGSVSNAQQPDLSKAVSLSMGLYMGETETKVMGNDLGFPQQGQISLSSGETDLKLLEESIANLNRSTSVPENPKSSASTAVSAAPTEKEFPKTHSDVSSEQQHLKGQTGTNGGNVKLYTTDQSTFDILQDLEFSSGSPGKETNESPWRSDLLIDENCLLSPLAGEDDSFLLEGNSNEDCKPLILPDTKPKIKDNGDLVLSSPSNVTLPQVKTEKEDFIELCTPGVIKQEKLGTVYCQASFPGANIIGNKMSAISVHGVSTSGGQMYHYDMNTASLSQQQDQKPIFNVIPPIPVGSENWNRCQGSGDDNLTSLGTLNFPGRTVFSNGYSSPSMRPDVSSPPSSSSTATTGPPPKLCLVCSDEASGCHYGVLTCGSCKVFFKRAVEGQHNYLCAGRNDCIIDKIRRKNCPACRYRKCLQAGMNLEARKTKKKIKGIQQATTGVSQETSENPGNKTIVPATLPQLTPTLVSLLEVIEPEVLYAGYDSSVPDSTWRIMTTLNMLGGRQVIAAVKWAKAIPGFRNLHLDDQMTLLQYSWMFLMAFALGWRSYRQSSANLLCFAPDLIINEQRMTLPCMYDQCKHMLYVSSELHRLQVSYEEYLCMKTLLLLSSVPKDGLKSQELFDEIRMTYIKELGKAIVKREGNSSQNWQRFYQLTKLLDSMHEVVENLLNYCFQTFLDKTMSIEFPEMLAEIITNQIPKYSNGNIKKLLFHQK
Chain of Dual specificity protein kinase CLK4 (Homo sapiens) (Q9HAZ1 whole entry, looked up): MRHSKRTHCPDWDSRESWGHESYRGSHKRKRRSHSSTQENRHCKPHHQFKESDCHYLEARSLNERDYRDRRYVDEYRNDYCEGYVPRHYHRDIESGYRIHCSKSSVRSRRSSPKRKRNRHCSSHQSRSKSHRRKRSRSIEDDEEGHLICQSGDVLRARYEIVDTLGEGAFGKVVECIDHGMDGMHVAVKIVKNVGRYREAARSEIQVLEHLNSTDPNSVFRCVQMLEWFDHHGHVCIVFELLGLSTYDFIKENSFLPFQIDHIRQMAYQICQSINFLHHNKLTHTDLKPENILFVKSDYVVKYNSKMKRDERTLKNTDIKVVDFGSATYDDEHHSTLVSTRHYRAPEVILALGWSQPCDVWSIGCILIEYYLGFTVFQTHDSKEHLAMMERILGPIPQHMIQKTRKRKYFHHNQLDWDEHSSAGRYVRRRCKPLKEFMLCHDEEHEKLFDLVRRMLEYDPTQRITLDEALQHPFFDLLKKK
Chain of 3',5'-cyclic-AMP phosphodiesterase 4B (Homo sapiens) (Q07343 whole entry, looked up): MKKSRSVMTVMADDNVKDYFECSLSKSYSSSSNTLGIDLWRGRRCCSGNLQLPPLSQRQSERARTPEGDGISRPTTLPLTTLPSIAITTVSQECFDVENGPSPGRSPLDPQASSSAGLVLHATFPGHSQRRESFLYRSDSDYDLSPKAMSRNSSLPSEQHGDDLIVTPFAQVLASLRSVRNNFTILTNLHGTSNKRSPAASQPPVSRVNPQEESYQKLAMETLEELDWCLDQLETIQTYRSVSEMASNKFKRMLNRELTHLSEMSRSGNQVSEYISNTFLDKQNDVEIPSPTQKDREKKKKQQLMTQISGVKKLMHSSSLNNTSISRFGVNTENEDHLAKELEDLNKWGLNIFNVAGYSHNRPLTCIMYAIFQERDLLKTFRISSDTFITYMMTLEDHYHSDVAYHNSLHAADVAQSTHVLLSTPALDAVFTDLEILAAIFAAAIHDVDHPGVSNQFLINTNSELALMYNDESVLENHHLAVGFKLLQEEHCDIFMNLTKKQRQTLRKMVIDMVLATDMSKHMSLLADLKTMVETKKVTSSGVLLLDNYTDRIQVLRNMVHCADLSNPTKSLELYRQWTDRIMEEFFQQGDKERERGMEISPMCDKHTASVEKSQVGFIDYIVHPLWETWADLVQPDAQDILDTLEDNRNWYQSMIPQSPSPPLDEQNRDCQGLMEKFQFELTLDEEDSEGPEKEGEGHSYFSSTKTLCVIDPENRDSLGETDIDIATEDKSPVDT
Chain of Cytochrome P450 1A2 (Homo sapiens) (P05177 whole entry, looked up): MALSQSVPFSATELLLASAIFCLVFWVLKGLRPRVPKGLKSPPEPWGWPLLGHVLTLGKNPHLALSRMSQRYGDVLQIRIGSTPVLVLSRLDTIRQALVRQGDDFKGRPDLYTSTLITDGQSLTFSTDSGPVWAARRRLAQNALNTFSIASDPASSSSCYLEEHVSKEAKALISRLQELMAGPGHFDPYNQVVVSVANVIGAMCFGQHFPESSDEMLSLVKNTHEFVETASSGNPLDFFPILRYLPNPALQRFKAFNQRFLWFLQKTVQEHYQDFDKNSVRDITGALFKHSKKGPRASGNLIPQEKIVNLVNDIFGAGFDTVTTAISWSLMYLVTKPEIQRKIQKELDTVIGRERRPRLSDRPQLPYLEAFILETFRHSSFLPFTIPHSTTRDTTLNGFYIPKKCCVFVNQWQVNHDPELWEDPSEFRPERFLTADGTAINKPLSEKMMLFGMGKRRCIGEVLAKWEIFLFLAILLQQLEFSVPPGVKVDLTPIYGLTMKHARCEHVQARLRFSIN
Chain of Cytochrome P450 3A4 (Homo sapiens) (P08684 whole entry, looked up): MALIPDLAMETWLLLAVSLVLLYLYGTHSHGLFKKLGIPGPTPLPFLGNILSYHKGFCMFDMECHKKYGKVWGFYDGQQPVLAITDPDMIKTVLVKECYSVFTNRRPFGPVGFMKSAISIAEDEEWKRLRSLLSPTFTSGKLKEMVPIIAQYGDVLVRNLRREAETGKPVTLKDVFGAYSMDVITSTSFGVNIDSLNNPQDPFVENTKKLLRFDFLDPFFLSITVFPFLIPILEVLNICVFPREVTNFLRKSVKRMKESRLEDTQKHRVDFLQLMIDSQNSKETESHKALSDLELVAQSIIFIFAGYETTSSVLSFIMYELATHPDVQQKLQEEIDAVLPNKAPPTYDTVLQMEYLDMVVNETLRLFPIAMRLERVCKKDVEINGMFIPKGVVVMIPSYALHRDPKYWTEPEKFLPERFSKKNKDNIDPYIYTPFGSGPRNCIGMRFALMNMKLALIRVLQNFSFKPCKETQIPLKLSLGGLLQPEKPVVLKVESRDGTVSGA

For the compound `Cc1noc(C)c1C(=O)N1CCC2(CCN(Cc3ccc(C#N)cc3)CC2)CC1`, the Potency in assay [1] was > 11.4 µM (inactive); in assay [4] it was > 46 µM (inactive). Also, the activity change, negative = inhibition in assay [2] is 22% (inactive); in assay [6] it was -1.31% (inactive). The activity, negative = inhibition in [3] was 2.67% (inactive). The Potency entry in [5] and in assay [7] was “inactive” in each case. Moreover, the max response in assay [6] (setting [18]) was determined as 9.89%; in assay [6] (setting [19]), 10.9%.

With `COc1ccc(-n2c(=O)c(-c3cn(C)c4ccccc34)nc3cnc(N4CCOCC4)nc32)cc1`, the Potency in assay [1] was > 11.4 µM (inactive); in assay [8] it was 31.6 µM (active); in assay [10] it was > 9.22 µM (inactive); in [4] it was > 46 µM (inactive). Besides, the activity change, negative = inhibition is 11.1% (inactive) in assay [2], -2.62% (inactive) in assay [9] and 7.4% (inactive) in [6]. Besides, in assay [3], the activity, negative = inhibition was 3.33% (inactive). Further, in assay [11], the outcome was inactive. Also, the Potency entry in [5], in assay [12], in [13], in assay [14], in [15] and in assay [7] was “inactive” throughout. In addition, the max response was 4.27% in [6] (setting [18]) and 9.94% in [6] (setting [19]).

On to `CN(C)c1ncc2nc(-c3ccc(F)cc3)c(=O)n(Cc3cccs3)c2n1`, for which the Potency was > 11.4 µM (inactive) in [1], 1 µM (active) in assay [8], > 9.22 µM (inactive) in assay [10] and > 46 µM (inactive) in [4]. The figures for the activity change, negative = inhibition in assay [2], in assay [9] and in [6] were 14.3% (inactive), 5.02% (inactive) and 2.1% (inactive), respectively. Besides, in assay [3], the activity, negative = inhibition is -1.13% (inactive). The max response in [6] (setting [18]) was 26.1%; in [6] (setting [19]), 28%. Besides, the Potency result in [12], in [13], in [14], in assay [15] and in [7] was “inactive” in each case.

For the compound `O=C(c1cnccn1)N1CCC[C@@]2(CCN(C(c3ccccc3)c3ccccc3)C2)C1`, the Potency is > 11.4 µM (inactive) in assay [1], 15.8 µM (active) in [8] and > 46 µM (inactive) in assay [4]. Also, the activity change, negative = inhibition in [2] was 0.193% (inactive); in [9], 11.2% (inactive); in assay [6], -1.1% (inactive). Moreover, the activity, negative = inhibition in assay [3] was 16.5% (inactive). In assay [11], the compound was classed as inactive. For the same compound, the Potency result in [16] and in assay [7] was “inactive” throughout. In addition, the results for the max response in assay [6] (setting [18]) and in assay [6] (setting [19]) were 3.2% and 5.21%, respectively.

Take `CN1CCN(c2ncc3nc(CCc4ccccc4)c(=O)n(C4CC4)c3n2)CC1`: the Potency was > 11.4 µM (inactive) in assay [1], 12.6 µM (active) in assay [8], > 9.22 µM (inactive) in assay [10] and > 46 µM (inactive) in assay [4]. Further, the values for the activity change, negative = inhibition in [2], in assay [9] and in assay [6] were 10.3% (inactive), 15.1% (inactive) and 1.8% (inactive), respectively. Besides, in [3], the activity, negative = inhibition is -7.8% (inactive). Further, the call in [11] was inactive. The Potency result in assay [5], in [16], in assay [12], in [13], in assay [14] and in assay [15] was “inactive” in each case. Further, the Potency result in assay [7] is “inactive”. In addition, the activation in [17] was -5.15% (inactive). The max response in assay [6] (setting [18]) stood at 15.9%; in [6] (setting [19]), 14.9%.

Take `Cc1nc2cnc(N3CCOCC3)nc2n(C)c1=O`: the Potency was > 11.4 µM (inactive) in assay [1], 6.31 µM (active) in assay [8], > 9.22 µM (inactive) in [10] and > 46 µM (inactive) in [4]. The values for the activity change, negative = inhibition in assay [2], in assay [9] and in assay [6] were -9.18% (inactive), 3.85% (inactive) and 4.73% (inactive), respectively. Besides, the activity, negative = inhibition in assay [3] is -2.49% (inactive). The outcome in assay [11] was inactive. In addition, the Potency entry in assay [5], in [12], in assay [13], in assay [14] and in [7] was “inactive” throughout. Besides, the max response is 11.2% in assay [6] (setting [18]) and 13.5% in [6] (setting [19]).

The values are drawn from PubChem BioAssay (NCATS).
